Source: PubChem BioAssay
TEAD-YAP block: TEAD-YAP interaction inhibition, primary screen, TEAD-YAP interaction inhibitor project, luminescence, HEK-TIYL cells; TEAD-Gal4/YAP UAS-luciferase luminescence; inhibition, % at 9.12 µM; 640,000 tested, 1.4% active; in the data active = inhibition above about 32%;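 note: 0% = median of test compound wells and 100% = reference inhibitor wells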
MITF inh: MITF inhibitors, primary screen, biochemical, AlphaScreen, human | Microphthalmia-associated transcription factor (Homo sapiens), O75030 | AlphaScreen MITF homodimerization, bead proximity signal | inhibition, % at 2.6 µM | 650,000 tested, 0.91% active | AID 1259374, 2018; in the data active = inhibition above about 50%;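 note: 0% = vehicle wells with protein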
FBW7 activator: FBW7 E3 ligase activators, primary screen, biochemical, AlphaScreen, human | AlphaScreen FBW7–phospho-cyclin E peptide binding, activator screen | normalized activity (activation), % at 26.1 µM | 650,000 tested, 0.13% active; in the data active = normalized activity above about 1.9%;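 note: purified mutant Fbw7 with reduced substrate affinity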
GPR151 activ: activators of human GPR151, primary screen, cell-based, PathHunter beta-arrestin, luminescence. G-protein coupled receptor 151 (Homo sapiens), Q8TDV0. PathHunter beta-arrestin GPR151 cells. activation, % at 11.2 µM. 650,000 tested, 1% active; in the data active = activation above about 4.9%;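 note: 0% = median of compound wells and 100% = cells with positive control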
Target sequence (Q8TDV0 whole entry, looked up): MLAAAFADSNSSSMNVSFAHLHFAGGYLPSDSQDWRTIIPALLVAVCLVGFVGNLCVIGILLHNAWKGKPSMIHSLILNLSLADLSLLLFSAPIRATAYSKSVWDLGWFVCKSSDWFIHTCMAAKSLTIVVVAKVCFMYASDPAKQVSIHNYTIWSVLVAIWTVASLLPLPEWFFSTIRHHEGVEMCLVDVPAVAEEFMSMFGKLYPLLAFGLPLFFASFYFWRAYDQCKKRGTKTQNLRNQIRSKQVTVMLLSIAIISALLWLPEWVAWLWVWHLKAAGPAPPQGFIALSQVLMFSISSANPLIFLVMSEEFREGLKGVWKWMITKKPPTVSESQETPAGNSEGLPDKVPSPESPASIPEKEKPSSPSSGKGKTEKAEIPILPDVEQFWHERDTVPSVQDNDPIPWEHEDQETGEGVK
Starred values were filed as active, the others as inactive; x = not tested or not shown. An excerpt weighted towards active compounds, which were near 3.5% of everything screened.

SMILES | TEAD-YAP block | MITF inh | FBW7 activator | GPR151 activ
Cc1ccc(Nc2c([N+](=O)[O-])sc3ccccc23)cc1 | 48* | 30 | 0 | 0
Oc1c(C(Nc2nccs2)c2ccc(F)cc2)ccc2cccnc12 (configuration not stated) | 43* | 22 | -2 | -1
O=C1/C(=C\C=C/c2ccco2)C(C(F)(F)F)=NN1c1ccccc1 | 5 | 65* | 0 | -1
CCc1ccc(C2C(C#N)=C(N)N(c3ccc(OC)cc3)C3=C2C(=O)CC(C)(C)C3)cc1 (configuration not stated) | -14 | 2 | 0 | 2
CCN(CC)c1ccc(NC(=S)Nc2ccc(S(N)(=O)=O)cc2)cc1 | 5 | 74* | 0 | 0
O=C(Nc1cc(Cl)ccc1Oc1ccc(Cl)c2ccccc12)c1cc(Cl)cc(Cl)c1O | 4 | 2 | 0 | 1
Clc1cccc(-c2cnc3ccc(NCCc4cccnc4)nn23)c1 | 94* | -1 | 2.0* | -1
O=C(C1CC1)N1CCc2cc(Br)cc(S(=O)(=O)Nc3ccccc3F)c21 | 45* | -7 | 0 | -1
NC1=NC(=O)/C(=C/c2ccc(-c3ccccc3)o2)S1 | -46 | -12 | 0 | 1
O=C(NCc1ccccc1)c1ccc2cncc(-c3ccccc3)c2n1 | 66* | 60* | 0 | -1
CC(C)(c1ccccc1)c1ccc(OCC(O)CN2CCCCC2)cc1 (configuration not stated) | -3 | 3 | 0 | 0
O=C(O)C1CSC(c2ccc(OCc3cccc4ccccc34)cc2)N1 (configuration not stated) | -36 | 2 | 0 | 0
CCCN(CCC)S(=O)(=O)c1ccc(C(=O)Nc2nccs2)cc1 | -2 | 1 | 0 | 0
COc1cc(-c2cnn3ccc(NCCO)nc23)ccc1O | 1 | -22 | 0 | -1
CCc1ccc(C2NCCc3cc4c(cc32)OCCO4)cc1 (configuration not stated) | 3 | 5 | 0 | 4
Cc1ccc(O)c(NC(=O)c2cnn3c(C(F)(F)F)cc(-c4ccc(F)cc4)nc23)c1 | 1 | 2 | 0 | 1
CCOc1ccc(NC(=O)CSc2nnnn2-c2ccc(C(=O)OC)cc2)cc1 | -2 | -2 | 0 | 0
Cc1ccc(NC(=O)CSc2nc3ccccc3c(=O)n2NC(=O)c2ccc(F)cc2)cc1 | 41* | 7 | 1 | -4
O=C1c2c(O)ccc(O)c2C(=O)c2c(O)ccc(O)c21 | 14 | 43 | 0 | 3
COc1ccc(CNC(=O)c2cc(-c3ccc(O)cc3)on2)cc1 | 38* | 3 | 0 | 0
O=C(c1cc(-c2ccc(Cl)cc2)nc2ccccc12)N1CCOCC1 | 3 | -3 | 0 | 0
CC(=O)N(C1=C(N(C)C)C(=O)c2ccccc2C1=O)c1ccc(Cl)c(Cl)c1 | 82* | 15 | -1 | -4
COc1cccc(C2=NN3C(C2)c2cccc(OC)c2OC3c2cccc(OC)c2)c1 (configuration not stated) | 38* | 6 | 0 | 0
O=C1NC(=O)N(c2ccc(F)cc2)C(=O)/C1=C/c1ccco1 | -1 | 73* | 0 | 1
CC1(C)CC(=NNC(=O)c2n[nH]c3c2CCCC3)CC(C)(C)N1 | 39* | 11 | 0 | -1
SMILES | TEAD-YAP block | MITF inh | FBW7 activator | GPR151 activ
Cc1[nH]c2ccccc2c1C(Nc1nccs1)c1ccc(F)cc1 (configuration not stated) | -28 | 4 | 0 | 0
CCOc1ccccc1OCC(=O)N/N=C1\CCCC(=O)C1 | 48* | -5 | 0 | 1
C=CCn1c(C)cc(C(=O)COC(=O)c2cccc(O)c2)c1C | 87* | -3 | 0 | -9
CCOc1ccc(/C=C2\C(=O)NN(c3cccc(Cl)c3)C2=O)cc1OC | -3 | -3 | 0 | 0
C/C(CC(=O)Nc1cccc2c1CCCC2)=N\NC(=O)c1cccc(O)c1 | 14 | 5 | 0 | -1
O=S(=O)(NCc1ccncc1)c1ccc(Cl)c(Cl)c1 | 36* | 8 | 0 | 2
Clc1ccc(-c2cc3c(nn2)Nc2ccccc2N3)cc1 | 86* | 8 | 0 | -5
CC(=O)OC[C@H]1O[C@H](C/C=N/O[C@@H](C)CN2CCCc3nc(C)c(C)cc32)C=C[C@@H]1OC(C)=O | x | 0 | 0 | 2
O=S1(=O)CCC(NC(=S)Nc2ccc(OC(F)F)cc2)C1 (configuration not stated) | 41* | -8 | 0 | 0
CCCS(=O)(=O)N1CCN(Cc2ccc(OC)cc2)CC1 | -6 | 47 | 0 | 2
Cc1ccccc1NC(=O)Nc1ccccc1C | -11 | -10 | 0 | 1
COc1cc(Nc2ccc(NC(=O)c3ccccc3)cc2)nc(C)n1 | -2 | -8 | 0 | 2
Cc1ccc(S(=O)(=O)Nc2cc(Cl)c(O)c3ncccc23)cc1 | 4 | 22 | -1 | -1
NNC(=O)c1cncn1-c1ccccc1 | 37* | -16 | 0 | 0
COc1ccc(OC)c(NC2=C(Cl)C(=O)c3ccccc3C2=O)c1 | 27 | 62* | 0 | 2
COc1ccc(OCC(=O)Nc2ccc(-c3nc4cc(C(C)C)ccc4o3)cc2)cc1 | 48* | 4 | 0 | -1
O=C(CCCNc1ccccc1)N/N=C/c1ccccc1O | 6 | -5 | 0 | -1
CCOc1ccc(C2NC(=O)NC(C)=C2C(=O)OCc2ccc3c(c2)OCO3)cc1 (configuration not stated) | 56* | 15 | 0 | 0
COc1ccc(C2Nc3ccccc3NC3=C2C(=O)CC(c2ccc(Cl)cc2)C3)cc1OC (configuration not stated) | -1 | 3 | 0 | 2
COC(=O)c1ccc2nc(-c3cccc(N)c3)cn2c1 | 78* | 0 | 0 | -9
CCCNc1nc(-c2ccc(OC)nc2)nc2c1ncn2-c1ccccc1 | 33* | 7 | 0 | 0
COc1ccc(-c2nc(C)c(CCNC(=O)c3cccc(OC)c3)s2)cc1 | -14 | 1 | 0 | 1
CC(=O)Nc1ccc(NC(=O)c2ccc(F)cc2)nc1 | -26 | 6 | 0 | 0
NC(=O)c1nn(-c2ccccc2)nc1/C=C\C(=O)O | -8 | 20 | 1 | -1
COc1ccccc1-c1ccc(=O)n(CC(=O)Nc2ccc(C(=O)N3CCCC3)cc2)n1 | -3 | 4 | 4.1* | -1
O=C(Nc1ccc(F)cc1)c1cccc(S(=O)(=O)N2CCCc3ccccc32)c1 | 40* | 9 | 0 | 1
CC(C)c1ccc(NS(=O)(=O)c2cccc3cnccc23)cc1 | 56* | 17 | 0 | 0
O=C(N/N=C/c1ccccc1O)C(=O)Nc1ccccn1 | -16 | 61* | -2 | 0
Oc1ccc(-c2cnn3ccc(NCc4cccnc4)nc23)cc1 | 35* | -5 | 0 | 0
